Compounds with a hit are over-represented: about 2.8% of the library has one in this group of screens.
PI5P4K alpha inh: inhibitors of human PI5P4K alpha. P48426. PI5P4Kalpha enzyme, ADP-Glo luminescence, 60 min; stronger effect = lower value. max response, %. 330,000 tested, 1.2% active. AID 652105; active means max response of -50% or lower; inconclusive means between -30% and -50%; inactive means -30% or higher; further: value at the top dose of about 77 µM; on the % scale 0 is the no-effect control and ±100 the full control effect
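Enzyme plus substrate dispensed, test compounds pinned in, then ATP (5 microM final) added. After 60 min at RT, ADP-Glo reagent 1 for 45 min and reagent 2 for 30 min preceded luminescence imaging.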
WRN inhibitor: inhibitors of human WRN helicase | Q14191 | WRN helicase unwinding, fluorescent forked duplex, kinetic | Potency, µM (series often up to 114 µM), for the others: at the highest dose activity change, negative = inhibition, actives largely listed as inhibitors | 360,000 tested, 0.46% active; further: potency means the concentration at half of the fitted maximal effect; on the % scale 0 is the no-effect control and ±100 the full control effect; nearly all actives have a fitted effect of over 55% in size
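Enzyme (20 nM final) and test compound sit together 15 min at room temperature before substrate addition. Substrate is a single-forked duplex oligonucleotide (100 nM) labelled with fluorophore and quencher, with 2 mM ATP; helicase unwinding raises red fluorescence, read kinetically.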
POLH inh: inhibitors of human DNA polymerase eta; 390,000 tested, 1.2% active; recombinant Pol eta, fluorescent DNA replication assay; Potency, µM (titrated, usually from 114 µM), inactives show at the top dose activity change, negative = inhibition, hits mostly inhibitors; Q9Y253; AID 588591; further: potency means the concentration at half of the fitted maximal effect; on the % scale 0 is the no-effect control and ±100 the full control effect
Target sequence (Q9Y253 whole entry, looked up): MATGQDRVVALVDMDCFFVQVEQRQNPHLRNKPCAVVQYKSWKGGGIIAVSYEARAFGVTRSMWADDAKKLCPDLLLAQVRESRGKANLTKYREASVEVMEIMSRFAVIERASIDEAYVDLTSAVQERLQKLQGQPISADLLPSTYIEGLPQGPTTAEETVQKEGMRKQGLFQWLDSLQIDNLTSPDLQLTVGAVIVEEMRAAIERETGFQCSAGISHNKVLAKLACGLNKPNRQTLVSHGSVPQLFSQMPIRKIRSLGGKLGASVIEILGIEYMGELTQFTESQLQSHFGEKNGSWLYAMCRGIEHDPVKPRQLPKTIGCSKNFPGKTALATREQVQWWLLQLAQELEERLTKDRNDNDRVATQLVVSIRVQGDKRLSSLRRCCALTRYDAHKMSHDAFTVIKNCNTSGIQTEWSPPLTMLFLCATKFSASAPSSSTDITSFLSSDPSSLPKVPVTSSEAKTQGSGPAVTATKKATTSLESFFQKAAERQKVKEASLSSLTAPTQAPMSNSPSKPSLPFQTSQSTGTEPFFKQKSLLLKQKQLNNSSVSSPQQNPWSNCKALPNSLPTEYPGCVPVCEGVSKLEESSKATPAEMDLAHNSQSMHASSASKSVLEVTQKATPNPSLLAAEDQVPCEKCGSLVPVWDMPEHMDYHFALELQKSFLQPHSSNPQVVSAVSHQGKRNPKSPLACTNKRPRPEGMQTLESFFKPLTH
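Pol eta (10 nM) was preincubated with compounds for 15 min at room temperature, after which fluorescent replication substrate (50 nM final) was added to start the reaction. Fluorescence was read kinetically at 0 and 10 min.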
Pol iota inh: inhibitors of human DNA polymerase iota | Potency, µM (doses to about 115 µM), inactives show top-dose activity, negative = inhibition, usual class: inhibitors | Pol iota fluorescent replication assay, 10 min | Q9UNA4 | 390,000 tested, 1% active; further: potency means the concentration at half of the fitted maximal effect
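Fluorescent replication assay read twice, at 0 min and 10 min after adding 50 nM (final) substrate. Enzyme (10 nM) and compounds were first incubated 15 min at room temperature; enzyme-free buffer wells were negative controls.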
Pol kappa inh: DNA polymerase kappa (human) inhibition; Potency, µM (highest dose often 107 µM), for the others: at the top dose activity, negative = inhibition, most hits filed as inhibitors; purified Pol kappa, fluorescent DNA synthesis assay, 10 min; Q9UBT6; 400,000 tested, 0.53% active; AID 588579; further: potency means the concentration at half of the fitted maximal effect; on the % scale 0 is the no-effect control and ±100 the full control effect
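Kinetic fluorescence screen: compound preincubated 15 min RT with 10 nM enzyme; 50 nM substrate (final) initiates; reads at 0/10 min.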
POLB inh: DNA polymerase beta (human) inhibition | P06746 | Pol beta primer extension/strand displacement, fluorescence kinetic | Potency, µM (titrated, usually from 114 µM), for the others: at the highest dose activity change, negative = inhibition, most hits filed as inhibitors | 340,000 tested, 1.3% active | AID 485314; further: potency means the concentration at half of the fitted maximal effect; on the % scale 0 is the no-effect control and ±100 the full control effect
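Curves were derived by four-parameter Hill fits of normalized qHTS data. The kinetic fluorescent primer-extension read was taken at 0 and 10 min after 50 nM substrate, following a 15 min room-temperature preincubation of 10 nM enzyme with compounds.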
ADP-Glo interf: counter-screen for PI5P4K inhibitors: ADP-Glo detection interference, no enzyme | shares compounds with PI5P4K alpha inh | ADP-Glo detection counter-screen, luciferase luminescence, no enzyme | Potency, µM (top dose mostly 76.9 µM), inactives show at the highest dose activity change, negative = inhibition, usual class: inhibitors | 1,100 tested, under 10 active | AID 743285
Starred values were filed as active, the others as inactive; u = inconclusive; x = not tested or not shown; ! = not confirmed by another sample; [ ] = another dose, or the depositor's remark. Unless noted, the call rests on the fitted dose curve; in most records, active means well fitted curve in the direction sought with a large enough effect; inconclusive means small, poorly fitted or top-dose-only effect, or another doubt; inactive means no such curve, though single readings can be large; an effect the other way counts as inactive or inconclusive.

SMILES	PI5P4K alpha inh	WRN inhibitor	POLH inh	Pol iota inh	Pol kappa inh	POLB inh	ADP-Glo interf
Cc1ccc(C)c(C2=NNC(=NCc3ccccc3)SC2)c1	-65.5*	-24.7%	-12.0%	70.6%	-2.6%	-20.3%	-3.2%
O=C(COc1ccc([N+](=O)[O-])cc1)Nc1cccnc1	-54.1*	-13.3%	u	u	-27.3%	u	-1.7%
O=C(O)c1cccc(-n2cc(-c3cccc(C(F)(F)F)c3)cn2)c1	-62.0*	-6.9%	3.1%	u	-16.0%	0.9%	-4.0%
CCCCc1c(Cc2ccccc2)ncn1CCc1ccccc1OC	-66.8*	-13.0%	x	x	x	x	2.2%
N#C/C(=C\c1ccc(OCc2ccc(C(=O)O)cc2)cc1)C(=O)NCc1ccccc1	-0.8	-16.6%[57.1 µM]	u	u	6.1%	-7.2%	x
Cc1c(C(=O)Nc2ccc3c(c2)OCCO3)sc2ncnc(N3CCCCC3C)c12 (stereo not drawn)	x	-7.8%[57.1 µM]	-25.0%	7.2%	-3.3%	4.2%	-3.4%
O=C(CCC(=O)N1CCN(c2ccccn2)CC1)c1ccc(Cl)s1	-54.6*	-19.4%	14.1µM*	u	0.0%	x	-2.7%
CC(C)(C)c1ccc(C(=O)N/C(=C\c2ccco2)C(=O)O)cc1	2.3	-10.3%	-15.5%	40.9%	0.7%	u	x
O=C(Nc1ccc(-n2nncc2-c2ccco2)cc1)c1cccc(F)c1	x	-10.6%	-6.7%	u	-16.8%	-2.3%	x
CCCCCCCCN1C(=O)[C@H](CC(=O)NCc2ccc(C)o2)C[C@@]2(C(=O)OC)CC(C)(C)CC=C12	-51.0*	-3.6%	x	x	x	x	-1.0%
Cc1c(Cl)cccc1NC(=O)Cn1nnc(C(=O)NCc2cccs2)c1N	u	u	79.4µM*	89.1µM*	-26.0%	u	-7.4%
COc1ccc(C2=NCCn3nc4cc(OC)ccc4c32)cc1	-82.4*	-3.2%	-1.1%	17.7%	-10.8%	x	3.9%
Cn1ccnc1C(=O)c1cc(SCC(=O)N2CCOCC2)nc2ccccc12	0.7	-0.6%	2.4%	18.6%	-18.1%	-16.3%	x
COc1ccc2nc(SCC(=O)N3CCN(c4ccc(F)cc4)CC3)c(C#N)cc2c1	-50.2*	-21.1%	-9.1%	u	-7.8%	u	5.6%
COc1ccc(C(=O)NC(=S)Nc2ccccc2F)cc1	7.8	-3.2%	-4.8%	11.9%	-11.7%	0.8%	x
CCOc1ccc2[nH]c(=O)c(C(c3nnnn3Cc3ccco3)N3CCCC(C)C3)cc2c1 (stereo not drawn)	-54.1*	u	u	u	-27.7%	-29.4%	4.1%
Cn1c(=O)oc2cc(S(=O)(=O)Nc3ccccc3)ccc21	-55.3*	-6.5%	-5.5%	69.4%	-8.3%	-7.4%	5.4%
C=CC(=O)Nc1cccc(Oc2ccnc(Nc3ccc(N4CCN(C)CC4)cc3)n2)c1	-10.3	u	u	u	-29.2%	x	x
O=C(O)Cc1ccc2c(c1)N(S(=O)(=O)c1cccs1)CC(C(=O)O)O2 (stereo not drawn)	-0.4	9.8%	2.3%	30.8%	-4.2%	2.8%	x
COc1ccc(-c2cc(=O)c3c(O)c(OC)c(O[C@@H]4OC(COC5OC(C)C(O)C(O)[C@@H]5O)C(O)C(O)C4O)cc3o2)cc1 (stereo partly drawn)	x	x	x	x	-9.7%[60.1 µM]	x	x
COc1ccc2ccccc2c1C1CC(=O)N2CN(C3CCCCC3)CSC2=C1C#N (stereo not drawn)	-56.1*	-2.2%	u	u	-44.4%	89.1µM*	-4.6%
Cc1noc(C)c1CCC(=O)N1CCCC(CCC(=O)NCc2ccc(F)c(F)c2)C1 (stereo not drawn)	-61.4*	-0.2%[11.6 µM]	-99.2%	-105.8%	u	-7.4%	1.2%
c1ccc(Cc2nnc3sc(-c4ccco4)nn23)cc1	-50.7*	u	25.1µM*	39.8µM*	79.4µM*	-15.3%	2.5%
COc1ccc(OCC(=O)Nc2ccccc2OC)cc1	x	-13.4%	-6.9%	6.9%	-1.4%	0.3%	x
Cc1cccc(NC(=O)CNC(=O)c2sc3ccccc3c2Cl)n1	-51.2*	-3.7%	1.1%	24.4%	-20.2%	x	-8.4%
SMILES	PI5P4K alpha inh	WRN inhibitor	POLH inh	Pol iota inh	Pol kappa inh	POLB inh	ADP-Glo interf
Cc1ccc2nccc(/C=C/c3ccc(N(C)C)cc3)c2c1	x	x	x	14.6%	-33.5%	x	x
Cc1ccc2c(c1)-c1c(c(C(=O)N3CCN(c4cc(Cl)ccc4C)CC3)nn1C)CS2	x	x	-11.3%	-9.3%	-3.2%[60.1 µM]	-0.4%	x
CCCCCCCCN1[C@@H](CC(C)=O)c2ccc(/C=C/C(C)=O)cc2S1(=O)=O	x	x	x	u	13.7%	x	x
COc1ccc(-c2onc(C)c2C)cc1S(=O)(=O)NCc1ccco1	x	x	-13.1%	2.3%	-4.4%	-0.7%	x
O=C1N=C(N2CCOCC2)S/C1=C\c1ccc(OS(=O)(=O)c2ccccc2)cc1	3.0	-11.0%	-12.2%	14.3%	2.5%[60.1 µM]	11.5%	x
O=C(Nc1ccc(Cl)cc1)Nc1ccccc1CC[N+](=O)[O-]	-78.9*	-35.6%	3.7%	161.3%	-7.7%	0.1%	-3.3%
NC(=S)NN=Cc1nccc2ccccc12	-9.5	-11.8%	-6.8%	107.8%	-26.0%	x	x
CCC(C)NC(=O)Cn1nc(Cc2ccncc2)c2ccccc2c1=O (stereo not drawn)	-1.5	1.7%	-8.8%	-13.6%	8.8%	11.3%	x
CC1=C(C(=O)OCc2ccccc2)C(c2ccccc2Cl)NC(=O)N1CCCCCC(=O)O (stereo not drawn)	-7.0	-2.8%	-11.6%	24.5%	9.5%	2.7%	x
C(=Nc1cnc2ccccc2c1)c1ccnc2ccccc12	x	x	x	21.1%	-3.4%	x	x
CCOc1ccc(C(=O)c2cc3ccc(O)cc3oc2=O)cc1	-67.0*	-2.2%	-15.8%	14.8%	-5.7%	95.8%	-0.4%
Cc1cccc(OCc2nc(C#N)c(NCc3ccccc3Cl)o2)c1	x	x	-24.8%	-24.9%	-12.3%	-14.2%	x
COc1cccc(N2CC(O)=C(c3nc4ccccc4c(=O)[nH]3)C2=N)c1	x	-6.5%	2.0%	-9.1%	-12.9%	22.8%	x
COc1ccc(Nc2ccccc2C(=O)O)cc1	-63.5*	-9.5%	3.3%	u	-17.8%	-1.1%	6.4%
O=C1c2ccccc2C(=O)N1c1nc(-c2ccc(F)cc2)cs1	x	x	x	28.1%	-10.1%	x	x
COc1cccc(CNS(=O)(=O)c2ccccc2Br)c1OC	-59.9*	2.9%	-18.6%	7.7%	-5.1%	x	1.1%
Cc1c(OCC(=O)NC(Cc2ccc(Cl)cc2)C(=O)O)ccc2c3c(c(=O)oc12)CCC3 (stereo not drawn)	2.3	4.2%	-4.6%	-1.5%	15.4%	1.3%	x
O=C(NC1CC1)C1=C[C@@H](c2c[nH]c3ccccc23)C[C@@H](OCc2ccc(CO)cc2)O1	-50.5*	-2.0%	-2.1%	u	-13.1%	3.1%	-6.9%
Fc1cccc(Cc2c(-c3ccco3)nc3ccc(Br)cn23)c1	-63.7*	-32.4%	x	x	x	x	-4.3%
Cc1c(Br)cccc1NC(=O)C1(C)CCN1CCc1ccccc1 (stereo not drawn)	10.5	-0.3%	x	x	x	x	x
